Screens from PubChem.
Compounds with a hit are over-represented: about 14% of the library has one in this group of screens.
Sm TGR block – qHTS Assay for the Inhibitors of Schistosoma Mansoni Peroxiredoxins | Schistosoma mansoni thioredoxin glutathione reductase (TGR), Q962Y6 | purified TGR, DTNB reduction, TNB absorbance 405 nm | Potency, µM (highest dose often 114 µM), for the others: at the top dose activity change, negative = inhibition, most hits filed as inhibitors | 360,000 compounds, 3% hits | AID 485364, 2010; also: potency is read from the fitted curve at half-maximal effect; nearly all actives have a fitted effect of over 60% in size
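Kinetic colorimetric format: TGR-catalysed, NADPH-driven DTNB reduction monitored via TNB absorbance. Enzyme dispensed at 20 nM; compound exposure 15 min at room temperature before reaction start.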
HCMV antiviral – qHTS Assay for inhibitors of the human cytomegalovirus (HCMV). HFF cells, HCMV-luciferase reporter, 72 h; stronger effect = lower value. activity change, negative = inhibition, % at 57.5 µM. 410,000 compounds, 4.5% hits. AID 1259415, 2018; in the data active = activity change below about -60%; inconclusive = no clear call, values can overlap the other calls; inactive = above about -39%
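Human foreskin fibroblasts infected with luciferase-reporter HCMV at MOI 1 PFU/cell, compounds at two doses. Luciferase measured 72 h post infection; normalized to buffer-only basal and Salinomycin (10uM) controls.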
Pf growth 48h – Primary qHTS for delayed death inhibitors of the malarial parasite plastid, 48 hour incubation; 310,000 compounds, 5.9% hits; P. falciparum luciferase growth in erythrocytes, 48 h; Potency, µM (highest dose often 28.7 µM), for inactives: top-dose activity change, negative = inhibition, actives largely listed as inhibitors; AID 504832, 2011; also: potency is read from the fitted curve at half-maximal effect
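Luciferase-expressing P. falciparum in infected erythrocytes (2% hematocrit, 0.1% parasitemia final) in RPMI 1640/0.5% Albumax were exposed to compound for 48 hours at 37 C, 5% CO2; growth read as luminescence.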
Pf growth 96h – Primary qHTS for delayed death inhibitors of the malarial parasite plastid, 96 hour incubation; Potency, µM (doses to about 28.7 µM), for the others: top-dose activity change, negative = inhibition, most hits filed as inhibitors; P. falciparum luciferase reporter growth, 96 h; 320,000 compounds, 6.9% hits; also: potency is read from the fitted curve at half-maximal effect
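Plates of compound plus infected erythrocytes (2% hematocrit, 0.05% parasitemia final) incubate 96 hours, 37 C, 5% CO2. Detection reagent added; reduced luminescence from the parasites' luciferase reporter flags inhibition.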
Giardia FBPA inh – qHTS Assay for Inhibitors of Fructose-1,6-bisphosphate Aldolase from Giardia Lamblia | AID 2451, 2010 | 290,000 compounds, 0.71% hits | purified Giardia FBPA | Potency, µM (highest dose often 59.6 µM), without a hit: top-dose activity, negative = inhibition, most hits filed as inhibitors; also: potency is read from the fitted curve at half-maximal effect; nearly all actives have a fitted effect of over 55% in size
Target sequence (A8B2U2 whole entry, looked up): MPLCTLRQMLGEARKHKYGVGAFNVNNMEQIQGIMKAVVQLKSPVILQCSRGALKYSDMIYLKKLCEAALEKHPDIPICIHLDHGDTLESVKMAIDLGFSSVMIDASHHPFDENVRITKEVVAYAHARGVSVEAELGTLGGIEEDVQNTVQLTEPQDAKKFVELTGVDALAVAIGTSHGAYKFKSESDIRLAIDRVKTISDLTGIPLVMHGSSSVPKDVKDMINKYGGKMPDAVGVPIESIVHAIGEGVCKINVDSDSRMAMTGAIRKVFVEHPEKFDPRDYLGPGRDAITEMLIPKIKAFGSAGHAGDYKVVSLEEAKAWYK
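40 nM FBPA preincubated 10 min at RT with compound (up to 57.5 uM final), then substrate plus GAPDH/TPI/NAD/arsenate coupling and diaphorase/resazurin added. Fluorescence read after 20 min at RT, 525/598 nm.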
Active calls of the source: *; ? = inconclusive; nt = no result shown; + = active, no number. Unless noted, calls follow the shape of the dose curve; as a rule, active = well fitted curve in the direction sought with a large enough effect; inconclusive = small, poorly fitted or top-dose-only effect, or another doubt; inactive = no such curve, though single readings can be large; an effect the other way counts as inactive or inconclusive. % is scaled to controls: 0 for no effect and ±100 for the full control effect.

SMILES | Sm TGR block | HCMV antiviral | Pf growth 48h | Pf growth 96h | Giardia FBPA inh
Cc1c(Cl)cccc1NC(=O)CC1Oc2ccccc2NC1=O (centres undefined) | -14% | 3 | 16% | 24% | -2%
CC(C)(C)c1ccc(-n2nc(C#N)c(Cl)cc2=O)cc1 | 8.9µM* | -101* | -17% | ? | -5%
COc1ccc(-c2[nH]ncc2Oc2ccccc2OC)c(O)c1 | -12% | 4 | ? | -13% | -20%
CC(C)(C)Nc1c(-c2ccc(O)cc2)nc2ccc(Cl)cn12 | ? | -7 | 10µM* | 16% | 4%
Cc1cccc(C(=O)Nc2nc3c(s2)CCCC3)c1 | 4% | -13 | nt | nt | nt
C=CCNC(=S)Nc1sc2c(c1C(=O)OCC)CCN(C(=O)OCC)C2 | -17% | -11 | 13µM* | ? | -10%
CN(C)c1ccc(NC(=O)CCN2C(=O)c3cccc([N+](=O)[O-])c3C2=O)cc1 | -14% | 68 | 50% | 12µM* | 0%
CCOc1ccc(CNc2cc(C)nc3nc(-c4cccc(C)c4)nn23)cc1OC | ? | 360 | nt | nt | nt
CC(C)C(=O)N1CCN(c2ccc(NC(=O)c3ccc4c(c3)OCCO4)cc2Cl)CC1 | -24% | -80* | nt | 4.7µM* | -27%
CN(Cc1cccc(Cl)c1Cl)C(=O)c1cc(S(=O)(=O)N2CCOCC2)ccc1F | nt | -24 | nt | nt | nt
CCOc1ccc(C2C(C(=O)c3ccco3)=C(O)C(=O)N2CCN2CCOCC2)cc1OCC (centres undefined) | ? | 15 | 12% | 31% | -21%
COc1ccc(OC)c(Nc2cc(-c3ccccc3)nc(N)n2)c1 | -6% | -90* | ? | 31% | -8%
Cc1nn(Cc2ccc(C(=O)O)o2)c(C)c1[N+](=O)[O-] | 8% | 12 | 24% | 5% | 2%
CCn1cc(C(=O)NCc2ccccc2)c(=O)c2cc(S(=O)(=O)N3CCOCC3)ccc21 | -13% | 1 | nt | nt | nt
CCOC(=O)c1c(NC(=O)c2cc(-c3ccc(OC)cc3)on2)sc(C)c1C | -2% | 6 | nt | nt | nt
Cc1oc(-c2cc(F)ccc2F)nc1CN(C)Cc1ccc2nccnc2c1 | 8% | -16 | ? | 2.9µM* | 3%
CCN(CC(=O)Nc1cccc(F)c1)CC(=O)Nc1ccccc1OC | -25% | 7 | -8% | -2% | -5%
C[C@H]1Oc2ccccc2C(=O)C1C(=O)c1ccccc1 (some centres undefined) | nt | 12 | nt | nt | nt
O=C(/C=C/c1ccc(OCCCF)cc1)Nc1ccnc(-c2cccnc2)n1 | 0% | -33 | 10µM* | ? | -4%
CCc1ccc(NC(=O)Nc2ccc3c(c2)N(C)C(=O)CS3)cc1 | 4% | -69* | nt | ? | -7%
COc1ccc(NC(=O)c2cccc3c2C(=O)c2ccc(-c4ccc(F)cc4OCc4ccccc4)cc2S3(=O)=O)cc1 | nt | -64* | nt | nt | nt
Cc1cc2c(NCc3ccccc3)ncnc2s1 | -3% | -76* | ? | 3% | -3%
CN1C(=O)N(C)C(=O)C2(Cc3c(ccc4ccccc34)N(C)C2)C1=O | -27% | 115 | -4% | 26% | ?
Oc1ccc(/C=N/Nc2nccnc2Cl)c(O)c1 | -9% | -97* | nt | ? | -4%
CCCCOc1ccccc1C1C(C(=O)OC)=CN(CC)C=C1C(=O)OC | -5% | ? | ? | 179% | 0%
SMILES | Sm TGR block | HCMV antiviral | Pf growth 48h | Pf growth 96h | Giardia FBPA inh
COc1ccc(-c2c(C)nn3c(-c4ccccc4)cc(C)nc23)cc1 | 7% | 14 | -17% | ? | -12%
CC(C)NC(=O)C1(N2C(=O)c3ccccc3C2=O)CCCC1 | nt | 29 | nt | nt | nt
C=C1CC2(OC1=O)c1ccccc1CCc1ccccc12 | nt | -97* | nt | nt | nt
Cc1noc(C)c1-c1nccc(N2CCNCC2)n1 | nt | nt | nt | nt | -12%
OCCN1CCN(C(=S)c2ccc(Cl)cc2)CC1 | -21% | -6 | 6% | nt | -17%
CC12CCC(C(=O)Nc3cccc(Cl)c3)(C(Br)C1=O)C2(C)C (centres undefined) | 4% | -31 | ? | 15µM* | -3%
C=CCN(C(=O)c1cccc(C(F)(F)F)c1)C1(C(=O)Nc2ccccc2)CCN(C(C)C)CC1 | 0% | -15 | ? | 7.4µM* | 2%
COc1ccc(-c2c(C#N)c(SCC(=O)Nc3ccc(Br)cc3)nc(C)c2C(=O)Nc2ccccc2)cc1 | -4% | 4 | nt | nt | nt
Cc1cnc(C(=O)N(c2ccc(N3CCOCC3)cc2)C2C(=O)Nc3ccccc3N=C2c2ccc(F)cc2)cn1 (centres undefined) | nt | 3 | nt | nt | nt
O=C(/C=C/c1ccc(O)cc1)c1ccc(NC2=C(N3CCCCC3)C(=O)c3ccccc3C2=O)cc1 | 25µM* | -99* | 0.52µM* | 0.17µM* | ?
CCOC(=O)c1[nH]c2ccc(Cl)cc2c1NC(=O)/C=C/c1ccc2c(c1)OCO2 | 4% | ? | 30% | 9% | 4%
Cc1ccc(C2=CC(=O)N(CCC(N)=O)C2)cc1 | nt | 49 | nt | nt | nt
O=C(NCCN1CCCC1)c1cc(-c2ccncc2)nc2ccc(S(=O)(=O)N3CCOCC3)cc12 | -24% | 23 | 12µM* | ? | 5%
O=C(Nc1ccc(Oc2ccccc2)nc1)C1CCN(Cc2ccccc2)CC1 | -18% | -21 | -16% | -27% | nt
Cc1ccc(C(=O)N/C(=C\c2ccc(-c3ccccc3[N+](=O)[O-])o2)C(=O)NCCCN2CCOCC2)cc1 | 35µM* | 35 | 1.9µM* | 2.9µM* | nt
Nc1nc(N)c2nc(CNc3ccc(C(=O)NC(CCC(=O)O)C(=O)O)cc3)cnc2n1 (centres undefined) | -16% | nt | ? | ? | -4%
CC(C)c1ccc(NC(=O)C2CCC(CNS(=O)(=O)c3ccc4c(c3)CCCC(=O)N4)CC2)cc1 (centres undefined) | -2% | -25 | nt | nt | nt
CCOc1ccc(CCNC(=O)CN2C(=O)CCSc3ccccc32)cc1OCC | -9% | -24 | 0% | 0.19µM* | 2%
CCSc1nnc(Cn2c(=O)sc3ccccc32)n1-c1ccc(OC)cc1 | -14% | -11 | -12% | ? | 12%
COc1ccc(-c2cc(-c3nnc(-c4ccncc4)o3)c3ccccc3n2)cc1 | 8% | 10 | ? | 9.3µM* | 2%
CCc1ccccc1OCCSc1nnc(-c2cc(OC)c(OC)c(OC)c2)o1 | -13% | 6 | nt | nt | nt
COc1cc(CCC(=O)N2CCN(S(=O)(=O)c3ccc(C)cc3)CC2)cc(OC)c1OC | -6% | 35 | 5.2µM* | ? | nt
